Source: PubChem
Rows were chosen to be rich in hits. Some 4.2% of all compounds tested hit in one or more screens of this group.
RecA intein inh – Mtb RecA intein splicing inhibition. inhibition, % (test concentration not listed). AID 2221. cell-free RecA intein splicing, fluorescence. P9WHJ3. 290,000 compounds, 0.75% hits; in the data active means inhibition above about 30%
Target sequence (P9WHJ3 whole entry, looked up): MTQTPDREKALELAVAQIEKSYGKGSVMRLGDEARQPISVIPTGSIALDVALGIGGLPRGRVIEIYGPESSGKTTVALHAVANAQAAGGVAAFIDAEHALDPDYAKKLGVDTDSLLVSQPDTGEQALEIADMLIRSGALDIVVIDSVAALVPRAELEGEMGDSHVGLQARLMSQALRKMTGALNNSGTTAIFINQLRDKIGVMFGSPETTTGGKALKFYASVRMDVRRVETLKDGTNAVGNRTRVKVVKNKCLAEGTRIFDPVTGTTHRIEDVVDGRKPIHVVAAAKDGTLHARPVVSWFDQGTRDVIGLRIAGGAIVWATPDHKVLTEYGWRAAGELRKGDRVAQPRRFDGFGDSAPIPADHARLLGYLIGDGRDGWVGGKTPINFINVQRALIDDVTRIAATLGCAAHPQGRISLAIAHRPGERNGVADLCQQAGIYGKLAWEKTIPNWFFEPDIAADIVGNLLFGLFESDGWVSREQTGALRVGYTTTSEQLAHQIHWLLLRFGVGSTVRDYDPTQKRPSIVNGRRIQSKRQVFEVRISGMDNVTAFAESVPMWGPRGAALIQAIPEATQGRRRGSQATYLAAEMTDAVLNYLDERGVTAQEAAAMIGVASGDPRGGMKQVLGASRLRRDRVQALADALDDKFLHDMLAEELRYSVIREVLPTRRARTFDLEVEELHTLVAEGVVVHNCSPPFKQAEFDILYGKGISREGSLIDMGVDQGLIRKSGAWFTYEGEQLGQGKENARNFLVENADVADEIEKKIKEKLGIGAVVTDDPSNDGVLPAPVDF
CCHF vOTU inh-1 – blocks the CCHF virus ovarian tumor domain protease; CCHFV vOTU protease, Pep-AMC fluorescence; 370,000 compounds, 0.55% hits; AID 651958; inhibition, % at 11.5 µM
Mtb FBA inh – inhibits M. tuberculosis FBA enzyme; AID 588726; P9WQA3; 360,000 compounds, 2.3% hits; inhibition, % at 1 µM; purified M. tuberculosis FBA, fluorescence read-out; in the data active means inhibition above about 27%
GDH-TPI counter – inhibits GDH-TPI coupling enzymes, artifact for Mtb FBA screen. GDH-TPI coupled enzyme counterscreen, NADH absorbance. inhibition, % at 4.8 µM. 360,000 compounds, 1.2% hits. AID 588335
CCHF vOTU inh-2 – confirmation of CCHF virus vOTU protease inhibitors; 1,900 compounds, 17% hits; Recombinant CCHFV vOTU, Pep-AMC fluorescence; inhibition, % at 11.5 µM; shares compounds with CCHF vOTU inh-1
Large screens that a line does not name were inactive (follow-up assays come after a bar, where shown). Unless noted, no stated cut-off is given here; in the data, active means inhibition above about 30%; inactive means the rest.

O=C(c1ccccc1)c1coc2c1C(=O)c1ccccc1C2=O	CCHF vOTU inh-1 34 | CCHF vOTU inh-2 59
C=CCC[C@@H](CCCCC)OC(=O)/C=C/[C@H](O)[C@@H](O)C[C@H](O)CC=C	CCHF vOTU inh-1 34.3 (no result: RecA intein inh, Mtb FBA inh, GDH-TPI counter) | CCHF vOTU inh-2 inactive
Cc1ccc2nsnc2c1S(=O)(=O)N(CCO)Cc1cc2cc3c(cc2[nH]c1=O)OCCO3	CCHF vOTU inh-1 44 | CCHF vOTU inh-2 inactive
Cc1cccc(NC(=O)c2sc3nc4c(c(-c5cccs5)c3c2N)CN(C)CC4)c1	CCHF vOTU inh-1 30.2 | CCHF vOTU inh-2 48.1
Cn1c(=O)c2cc(NC(=O)Cc3cccnc3)ccc2n1-c1ccc2ccccc2c1	none (no result: RecA intein inh)
CSc1ccc(/C=C(/NC(=O)c2ccco2)C(=O)N2CCCCCC2)cc1	none
COc1ccccc1N(C)S(=O)(=O)c1ccc(C(=O)NNC(=O)c2ccccc2O)cc1	CCHF vOTU inh-1 29.7 (no result: RecA intein inh) | CCHF vOTU inh-2 inactive
CCOC(=O)N1CCN(C(=O)CSc2nnc3[nH]c(=O)c(C)c(C)n23)CC1	none
CCOC(=O)c1sc2nc(CC(=O)OC)nc(NCc3ccco3)c2c1C	none
O=C(O)COc1ccccc1/C=N/NC(=O)CNC(=O)c1ccc(F)cc1	none
O=C1CC(C(=O)Nc2ccc(F)cc2)S/C(=N\N=C\c2ccco2)N1 (stereo not given)	CCHF vOTU inh-1 34.5, GDH-TPI counter 33.9 | CCHF vOTU inh-2 inactive
Cc1cccc(C(=O)N/C(=C\c2ccco2)C(=O)N2CCCC2)c1	none
CC(O)(c1ccc(F)c(F)c1)c1nc(-c2cccc(C(F)(F)F)c2)cs1 (stereo not given)	CCHF vOTU inh-1 39.4 (no result: RecA intein inh) | CCHF vOTU inh-2 inactive
CN1OC[C@@H]2CN(C(=S)NCCc3ccccc3)[C@H](c3ccccc3Br)C[C@@H]21	none (no result: RecA intein inh, GDH-TPI counter)
N#Cc1cc2cc3c(cc2nc1SCC(=O)N1CCCC1)OCCO3	none (no result: CCHF vOTU inh-1)
CC(=O)c1cc2c(cc1C)CCCC2(C)C	none (no result: RecA intein inh)
Cc1ccc(S(=O)(=O)N2[C@@H](c3ccc(C(C)(C)C)cc3)C(C(=O)O)=CC[C@H]2c2ccc(Cl)cc2)cc1	CCHF vOTU inh-1 41.8 (no result: RecA intein inh) | CCHF vOTU inh-2 inactive
O=C1C(SCCO)=C(SCCO)C(=O)c2ccccc21	CCHF vOTU inh-1 114 (no result: RecA intein inh) | CCHF vOTU inh-2 107
Cc1ccc(CNC(=O)CSc2nc(=O)n3ccc(C)cc3n2)cc1	CCHF vOTU inh-1 40.1 (no result: RecA intein inh) | CCHF vOTU inh-2 inactive
O=C(CCN1C(=O)/C(=C/c2ccc(F)cc2)SC1=S)NC1C=CS(=O)(=O)C1 (stereo not given)	none
CCOc1ccc(C(=O)OCC(=O)N2CCCC2)cc1	none
Cc1noc(NS(=O)(=O)c2ccc(NS(=O)(=O)c3ccc(C(C)(C)C)cc3)cc2)c1C	CCHF vOTU inh-1 30 (no result: RecA intein inh) | CCHF vOTU inh-2 inactive
COc1ccc(O)c(/C=C(\C#N)C(=O)Nc2ccccn2)c1	none
O=C(NCCO)c1cccc(-c2cnc3c(Nc4cccc(OC(F)(F)C(F)F)c4)nccn23)c1	none (no result: RecA intein inh)
C/C(CC(=O)Nc1ccc(Cl)cc1Cl)=N\NC(=O)C(=O)N1CCCC1	none
Cc1ccc(-c2nc(=O)[nH]c3ccccc23)cc1	none
O=C1CCCC/C1=C\Nc1ccc(O)cc1	CCHF vOTU inh-1 35.4, GDH-TPI counter 33.3 | CCHF vOTU inh-2 inactive
Cc1ccc(S(=O)(=O)n2cnc3cc([N+](=O)[O-])ccc32)cc1C	none
CCOC(=O)/C(C#N)=C1/C=CN(Cc2ccccc2)C=N1	CCHF vOTU inh-1 30.4, GDH-TPI counter 48.3 | CCHF vOTU inh-2 inactive
CCCCOc1ccc(C(=O)N/C(=C/C=C/c2ccccc2)C(=O)NC)cc1	CCHF vOTU inh-1 31.5, GDH-TPI counter 32.8 (no result: RecA intein inh) | CCHF vOTU inh-2 inactive
O=c1c(O)c(-c2ccc(O)c(O)c2)oc2cc(O)cc(O)c12	CCHF vOTU inh-1 31.5 | CCHF vOTU inh-2 inactive
Cc1ccc([C@@H]2CC=C(C(=O)O)[C@H](c3ccc(C(C)(C)C)cc3)N2S(=O)(=O)c2ccc(C)cc2)cc1	CCHF vOTU inh-1 41.5 (no result: RecA intein inh) | CCHF vOTU inh-2 inactive
Nc1ccccc1C(=O)N1CCc2ccccc21	CCHF vOTU inh-1 49 | CCHF vOTU inh-2 inactive
N#CC1(NC(=O)COC(=O)/C=C/c2ccc3ccccc3n2)CCCCC1	none
C=CCSc1nc(N)c(C(=O)Nc2ccccc2)cc1C#N	none
Cc1ccc(-c2onc3ccc(C(=O)/C=C/N(C)C)cc23)cc1	none
COC(=O)Cc1ccc(N(Cc2ccccc2F)S(=O)(=O)c2ccc(Cl)cc2)cc1	CCHF vOTU inh-1 32.0 (no result: RecA intein inh) | CCHF vOTU inh-2 inactive
O=C(CN1CCCC1c1cccs1)N1CCN(S(=O)(=O)c2cccc(F)c2)CC1 (stereo not given)	none (no result: RecA intein inh)
CCCCc1nnc(NC(=O)C2=COCCO2)s1	CCHF vOTU inh-1 33 | CCHF vOTU inh-2 inactive
O=C(c1ccco1)[C@@H]1[C@@H]2C(=O)N(c3ccc(F)cc3)C(=O)[C@@H]2C2c3ccccc3C=CN21 (stereo not given in full)	CCHF vOTU inh-1 86 (no result: Mtb FBA inh, GDH-TPI counter) | CCHF vOTU inh-2 40
Cc1ccc(S(=O)(=O)N2[C@@H](c3ccc(C(C)(C)C)cc3)C(C(=O)O)=CC[C@H]2c2ccc(C(C)C)cc2)cc1	CCHF vOTU inh-1 46.9 (no result: RecA intein inh) | CCHF vOTU inh-2 inactive
CCC(NC(=O)c1ccc2c(ccn2Cc2cccc(-c3ccc(C(=O)O)cc3)c2)c1)c1ccccc1 (stereo not given)	CCHF vOTU inh-1 32.0 (no result: RecA intein inh, Mtb FBA inh, GDH-TPI counter) | CCHF vOTU inh-2 inactive
COc1cc2nc(CN3CCN(S(=O)(=O)c4ccccc4[N+](=O)[O-])CC3)[nH]c(=O)c2cc1OC	none (no result: RecA intein inh)
CN(CCCC1CCCC1)C(=O)c1cc(COc2ccc(F)c(F)c2)on1	CCHF vOTU inh-1 37.8 | CCHF vOTU inh-2 inactive
CCN1CCN(c2ccc(S(=O)(=O)N3CCOCC3)cc2NC(=O)c2ccc(C(F)(F)F)cc2)CC1	CCHF vOTU inh-1 34 | CCHF vOTU inh-2 inactive
Cc1nn(-c2ccccc2)c2nc(C(Cl)(Cl)Cl)[nH]c(=O)c12	none
O=C(NCc1ccc2c(c1)OCO2)C(=O)NCC1OCCN1S(=O)(=O)c1ccccc1 (stereo not given)	none
O=C(CCn1c(=S)oc2ccccc21)NC1CCCCCCC1	CCHF vOTU inh-1 32.1 | CCHF vOTU inh-2 inactive
Cc1ccccc1OCCC(=O)OCC(=O)NCCc1ccccc1	none
CC(=O)Oc1ccc2c(=O)c(-c3ccccc3)coc2c1	none
O=C(O)CSc1cc(NS(=O)(=O)c2cccc([N+](=O)[O-])c2)c2ccccc2c1O	RecA intein inh 95.2, CCHF vOTU inh-1 108.4 | CCHF vOTU inh-2 98.6
